KB-V1 MDR tox – kills drug-selected multidrug resistant KB-V1 cells | actives 3.4% (n = 400,000) | KB-V1 MDR cells viability, CellTiter-Glo, 72 h | Potency, µM (doses to about 46.1 µM), usual class: cytotoxic; also: nearly all actives have a fitted effect of over 60% in size
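Cytotoxicity toward P-gp-expressing KB-V1 cells was determined as loss of CellTiter-Glo luminescence after 72 h at 37 degrees C. Compounds were tested in quantitative HTS format across a concentration range, with curves fitted to normalized data.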
DT40 TDP1 CPT – growth inhibition of DT40 Tdp1-/-;hTDP1 cells with camptothecin (screen for TDP1 inhibitors). chicken DT40 Tdp1-/-;hTDP1 cells + 20 nM CPT, ATP luminescence, 48 h. Potency, µM (titrated, usually from 46.2 µM), for the others: at the highest dose activity change, negative = growth inhibition, most hits filed as inhibitors. actives 12% (n = 420,000). AID 686979; also: nearly all actives have a fitted effect of over 55% in size
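Chicken DT40 Tdp1-/- cells stably complemented with human TDP1 were seeded at 400 cells/well in medium containing 20 nM camptothecin, exposed to pin-transferred compounds, and grown at 37 °C for at least 48 hr. Viability was read as ATP luminescence.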
TDP1 cell noCPT – qHTS for Inhibitors of human tyrosyl-DNA phosphodiesterase 1 (TDP1): qHTS in cells in absence of CPT; DT40 Tdp1-/- hTDP1 cells, no CPT, ATP luminescence, 48 h; AID 686978, 2013; Potency, µM (top dose mostly 46.2 µM), without a hit: at the top dose activity change, negative = growth inhibition, hits mostly inhibitors; actives 15% (n = 420,000); also: nearly all actives have a fitted effect of over 55% in size
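Compound effects on proliferation are scored in DT40 Tdp1-/-;hTDP1 cells in the absence of CPT. ATP levels (CellTiter-Glo luminescence) are recorded after a ≥48 hr, 37 °C incubation.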
HT1080 IDH1KD tx – kills HT-1080 cells with IDH1 knockdown. HT-1080 IDH1 knockdown viability, ATP luminescence, 48 h. Potency, µM (doses to about 46.1 µM), without a hit: at the top dose activity, negative = toxicity, hits mostly cytotoxic. actives 2% (n = 360,000);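 also: 0% = DMSO wells and -100% = cell-free medium wells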
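% activity derives from luminescence (CellTiter-Glo), normalised to DMSO and no-cell wells. HT-1080-IDH1KD cells, 750/well, had 48 h compound exposure at 37 °C.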
HT1080NT lethal – kills 2HG-producing HT-1080-NT fibrosarcoma cells | HT-1080-NT fibrosarcoma viability, CellTiter-Glo ATP luminescence, 48 h | AID 686970 | Potency, µM (series often up to 46.1 µM), without a hit: top-dose activity, negative = less viability, usual class: cytotoxic | actives 1.6% (n = 360,000);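 also: NT is the 2HG producing partner of a matched IDH1 knockdown line; 0% = DMSO-treated cells and -100% = media-only wells without cells; nearly all actives have a fitted effect of over 55% in size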
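A 48-hour cytotoxicity screen used HT-1080-NT cells plated 2 hours before compound delivery. ATP-based CellTiter-Glo luminescence measured viability, normalized to DMSO and no-cell controls.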
KB-3-1 cytotox – KB-3-1 parental cell cytotoxicity; KB-3-1 viability, CellTiter-Glo ATP luminescence, 72 h; Potency, µM (series often up to 46.1 µM), most hits filed as cytotoxic; actives 1.4% (n = 400,000); also: nearly all actives have a fitted effect of over 60% in size
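Here the drug-naive KB-3-1 line serves as comparator for MDR sub-line selectivity; cells received compound titrations, 72 h at 37 °C, then CellTiter-Glo readout.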
An asterisk follows results filed as active; i = inactive; ? = inconclusive; nt = no result shown; ! = not confirmed by another sample; [ ] = another dose, or the depositor's remark. Most compounds without a hit are left out; they make up all but 19% or so of the library. Calls follow the shape of the dose curve; as a rule, active = well fitted curve in the direction sought with a large enough effect; inconclusive = small, poorly fitted or top-dose-only effect, or another doubt; inactive = no such curve, though single readings can be large; an effect the other way counts as inactive or inconclusive. Unless noted, % is scaled to controls: 0 for no effect and ±100 for the full control effect; potency is read from the fitted curve at half-maximal effect.

SMILES	KB-V1 MDR tox	DT40 TDP1 CPT	TDP1 cell noCPT	HT1080 IDH1KD tx	HT1080NT lethal	KB-3-1 cytotox
CC1(c2ccc(Cl)cc2)CC(C)(C)N(C(=O)c2ccccc2)c2ccccc21 (centres undefined)	?	?	?	nt	nt	i
CCOC(=O)C(Sc1cc(-c2ccccc2)nc2ncnn12)C(C)=O (centres undefined)	i	?	18µM*	-27%	?	?
CCCn1cc(S(=O)(=O)c2ccccc2)c(=O)c2cc(F)c(N3CCCC(C)C3)cc21 (centres undefined)	i	?	?	nt	nt	i
Cn1c(=O)c2sccc2n2c(CCC(=O)N3CCN(c4cccc(Cl)c4)CC3)nnc12	i	?	5.8µM*	nt	nt	i
CCOC(=O)c1cnc2ccc(C(=O)OC)cc2c1Nc1cccc(C(=O)O)c1	i	20%	10%	0%	-1%	i
CCC(C)C(=O)N1c2ccccc2C(=C2SC(C(=O)OC)=C(C(=O)OC)S2)C(=S)C1(C)C (centres undefined)	?	11µM*	13µM*	?	?	?
CCN(CC1COc2ccccc2O1)C(=O)CN1C(=O)NC(C)(c2ccccc2)C1=O (centres undefined)	i	-20%	1%	-5%	-8%	i
COc1ccccc1N1CCN(C(=O)c2cc(-c3cccs3)on2)CC1	18µM*	?	?	-5%	-3%	i
CCN(CC)CCCNC(=O)c1cc(Nc2ccc(OC)cc2OC)nc2ccccc12	i	?	?	-10%	-19%	i
N#Cc1cccc(NC(=O)Cn2cnc(S(=O)(=O)N3CCCC3)c2)c1	?	-7%	-7%	7%	22%	i
O=C(C[C@H]1C(=O)N(CCc2ccccc2)C[C@@H]1Cc1ccccc1)Nc1ccccc1	21µM*!	16µM*	16µM*	-12%	1%	?
O=C(Nc1ccc(C(=O)N2CCCCC2)cc1)c1nsc2ccccc12	i	21µM*	21µM*	nt	nt	?
Cc1cc(NC(=O)c2ccc([N+](=O)[O-])cc2Cl)no1	i	-21%	8%	-1%	-2%	i
O=C(CN1C(=O)S/C(=C\c2cccc(Cl)c2)C1=O)NC1C=CS(=O)(=O)C1 (centres undefined)	i	?	-17%	6%	-1%	?
COc1ccc(/C=N/NC(=O)c2nn(C)cc2Br)cc1CSCc1ccco1	nt	?	?	2%	1%	nt
Cc1cccc(CSCc2ccc(C(=O)NCC3CCCO3)o2)c1 (centres undefined)	i	?	-26%	-3%	1%	i
c1ccc(CCNc2ncnc3scc(C4COc5ccccc5O4)c23)cc1 (centres undefined)	13µM*	?	18µM*	-30%	-26%	?
COc1ccc(OC)c(CCNC(=O)C2CCN(c3nnc(-n4cccc4)s3)CC2)c1	i	?	?	-4%	-11%	i
COc1ccc(C(=O)CSc2nnc(-c3ccco3)n2CC2CCCO2)cc1 (centres undefined)	i	?	?	-2%	-1%	i
COC(=O)c1c(-c2cccs2)csc1NC(=O)c1ccc(C)cc1	nt	4%	?	nt	nt	nt
CN1CCN(C(=O)c2cc3c(c(-c4cccc(C#CC(C)(C)O)c4)n2)[C@H](CCO)N(S(=O)C(C)(C)C)C3)CC1 (some centres undefined)	i	2%	6%	17%	28%	i
CC(=O)OC1CC[C@]2(C)C(=CCC3C4CCC(C(C)CCCC(C)C)[C@]4(C)CCC32)C1 (some centres undefined)	nt	-6%	21%	nt	nt	nt
CC(=O)Nc1cccc(-n2nnc(SCC(=O)c3ccccc3)n2)c1	i	-13%	?	-1%	0%	i
CC1=C(C(=O)OC(C)C)C2(O)C(=O)c3ccccc3C2(O)N1 (centres undefined)	i	-30%	-24%	-1%	-4%	i
O/N=C(/c1ccccc1)c1cc2cc(Br)cc(Br)c2o1	i	-18%	?	?	?	i
SMILES	KB-V1 MDR tox	DT40 TDP1 CPT	TDP1 cell noCPT	HT1080 IDH1KD tx	HT1080NT lethal	KB-3-1 cytotox
CCCCCCCC/C=C\CCCCCCCCN	nt	-1%	-8%	nt	nt	nt
Cc1ccc(C)c(NC(=O)c2cnn3ccccc23)c1	i	5.8µM*	12µM*	-10%	1%	?
COc1ccc2cc3cc(C(=O)NCCN4CCN(c5ccccc5F)CC4)oc3nc2c1	?	?	16µM*	4%	10%	i
O=C(Cn1ccc2ccccc2c1=O)NCCC(=O)N1CCN(c2cccc(C(F)(F)F)c2)CC1	i	21µM*	16µM*	-7%	3%	i
COc1cccc(C(=O)N2c3ccc(C)cc3C(C)(c3ccccc3)CC2(C)C)c1 (centres undefined)	nt	?	23µM*	nt	nt	nt
CCOc1cc(C=NNC(=O)c2cccc(S(=O)(=O)N3CCCC3)c2)ccc1O	i	-29%	?	0%	-7%	i
CCOc1[nH]c(/N=C/c2ccccc2)c(C#N)c1C#N	i	6.3µM*	-25%	nt	nt	?
CCCCOc1ccc(S(=O)(=O)Nc2ccc(-c3ccc(N4CCC(C)CC4)nn3)cc2)cc1	i	12µM*	29µM*	nt	nt	i
Cc1cc(C)cc(NC(=O)CSc2nc3c(c(=O)n2C)SC(C)C3)c1 (centres undefined)	i	-28%	-22%	-13%	-20%	i
COCC(C)n1c(SCc2ccc(C(=O)OC)cc2)nc2ccccc2c1=O (centres undefined)	i	12µM*	9.2µM*	-24%	-16%	i
Cn1nc(C(F)(F)F)c(/C=N/OC(=O)c2ccccc2)c1SCc1ccc(Cl)cc1	18µM*	?	?	20%	11%	i
CCCn1nc(C(=O)NC2CC2)c2ccccc2c1=O	i	-11%	5%	-3%	0%[9.24 µM]	i
O=C(CCl)Nc1cc(SCC(O)CO)cc([N+](=O)[O-])c1 (centres undefined)	?	4.6µM*	?	1.6µM*	1.8µM*	5.8µM*
CCc1ccc(-c2cc(C)no2)cc1S(=O)(=O)NCCc1ccccc1	?	?	18µM*	?	-5%	?

Source: PubChem (National Center for Advancing Translational Sciences (NCATS))
